Experimental data published in PubChem BioAssay (NCI).
Compounds without any hit were thinned out: in the full panel of roughly 83,000, 20% have a hit.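 Cells were grown in 96-well plates and exposed to the test compound at a single concentration for 48 hours; results are reported as percent growth, with values below 10 considered active.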 Active and inactive are the calls of the source.

Tested on: BT-549 breast
Assay: NCI-60 one-dose screen, 48 h (100 = growth as untreated, 0 = no growth, -100 = all killed)
Conditions: 10 µM unless noted

SMILES	growth
C#C[C@]1(O)CC[C@H]2[C@@H]3CC=C4c5sc(NCc6ccccc6)nc5CC[C@]4(C)[C@H]3CC[C@@]21C	18.2% (inactive)
Cn1cc(-c2cc3ncnc(Nc4ccc(NC(=O)Nc5cc(C(C)(C)C)on5)cc4)c3s2)cn1	16.4% (inactive)
CCc1cccc2c3c(sc12)C(c1ccc(F)cc1)C(C#N)=C(/N=C/c1ccc(Cl)cc1)O3 (stereo not drawn)	2.79% (active)
C1=CC(c2nn3c(-c4ccccc4)nnc3s2)=Cc2ccccc2O1	77.9% (inactive)
Cc1ccc(-c2csc(N/N=C/c3cccs3)n2)cc1	112% (inactive)
C#C[C@]1(O)CC[C@H]2[C@@H]3CC=C4c5sc(Nc6ccc(C)cn6)nc5CC[C@]4(C)[C@H]3CC[C@@]21C	-12.7% (active)
COC(=O)c1ccc(NC2=C(Cl)C(=O)c3nc(C)ccc3C2=O)cc1	99% (inactive)
CCCCCN1C(=O)/C(=c2\sc3n(c2=O)C2C(NN=3)N(CC)C(=O)N2CC)c2cccc(C)c21 (stereo not drawn)	68% (inactive)
COc1ccc(/C(=N\N=C(N)N)c2ccc(Cl)cc2)cc1OC	81.2% (inactive)
CCCCCC[n+]1ccc(SCC(=O)n2ccc3ccccc32)c2ccccc21	73.2% (inactive)
NCCNC(=O)c1cccc(COc2ccccc2NC(=O)c2cc(Br)c(Br)[nH]2)c1	130% (inactive)
CC1CCN(CC(=O)Nn2c(COc3ccccc3)nc3ccccc3c2=O)CC1	97.9% (inactive)
CC(C)(C)Nc1nc2c(OCCc3ccccc3)cccn2c1-c1ccc([N+](=O)[O-])cc1	95.8% (inactive)
